# Test results from ChEMBL document CHEMBL1157539, “Thousands of chemical starting points for antimalarial lead identification” (Nature, 2010).
# Several values for one entry are separate records, joined by “and”; a condition that tells them apart may be missing. Equal values may be shown once.
# System: Plasmodium falciparum
# Test: GSK_TCMDC: Inhibition of Plasmodium falciparum Dd2 in whole red blood cells, using parasite LDH activity as an index of growth. Test compounds present at 2uM
# Type: functional
row,SMILES,Inhibition
1,O=C(c1cc(C(=O)NCc2ccc(Cl)cc2)c(=O)n(Cc2ccc(Cl)cc2)c1)c1cc(F)ccc1O,2%
2,C/C=C1\CN2CC[C@H]1C[C@H]2[C@H](O)c1ccnc2ccc(O)cc12,0%
3,CC(=O)N(Cc1ccc(-c2ccc(CNCCc3ccccc3)cc2)cc1)C1CCN(Cc2ccccc2)CC1.O=C(O)C(F)(F)F,15%
4,CCCCCc1cc(O)c2c(c1)OC(C)(C)c1ccncc1-2.Cl,57%
5,O=C(/C=C/c1ccc(C(F)(F)F)cc1)NC1CCC(CN2CCC(c3c[nH]c4ccccc34)CC2)CC1 (stereo unspecified),100% and 97%
6,CCC1(C)CC(CCNCc2ccccc2O)(c2ccc(C)cc2)CCO1 (stereo unspecified),66%
7,CN(c1ccc(NC(=O)CCOc2ccccc2)cc1)C1CCN(Cc2cccc(O)c2)CC1.O=C(O)C(F)(F)F,0%
8,Cc1[nH]c2cc(Cl)ccc2c1C1=CCN(CCN2CCOc3c(Br)cccc3C2=O)CC1.Cl,58%
9,CCCCCCCn1c(=O)c(C(=O)Nc2c(C)cccc2C)c(O)c2ccccc21,42%
10,COc1cccc(C=CC(=O)NC2CCC(CN3CCC(c4c[nH]c5ccccc45)CC3)CC2)c1OC (stereo unspecified),40%
11,O=C(/C=C/c1ccccc1O)NC1CCC(CN2CCC(c3c[nH]c4ccccc34)CC2)CC1 (stereo unspecified),45% and 73%
12,O=C(C=Cc1ccccc1O)N1CCC(CN2CCC(c3c[nH]c4ccccc34)CC2)CC1,43%
13,CC(C)CN1CCC(N(C)c2cc(NC(=O)c3cccc(F)c3)ccn2)CC1.O=C(O)C(F)(F)F,10%
14,Cc1ccc(CC(C)NCC(O)c2cccc(C(F)(F)F)c2)cc1.Cl (stereo unspecified),97%
15,Cl.Cl.c1ccc2c(NCCCCCCNc3c4ccccc4nc4ccccc34)c3ccccc3nc2c1,80%
16,Cc1ccc2c(C3=CCN(CCCCC4(C)C(=O)Nc5c(F)cccc54)CC3)c(C)[nH]c2c1 (stereo unspecified),89%
17,O=P(O)(O)Oc1c(Br)cc(Br)cc1-c1cc(Br)cc(Br)c1O [BROMOFENOFOS],0%
18,C=C[C@H]1CN2CC[C@H]1C[C@H]2[C@H](O)c1ccnc2ccccc12 [CINCHONIDINE],3%
19,CC[C@H]1CN2CC[C@H]1C[C@H]2[C@H](O)c1cc(-c2ccc(SC)cc2)nc2ccc(OC)cc12.Cl,99%

row,SMILES,Inhibition
1,Cl.O=C(CNC1CCCCC1)c1ccc(O)c(O)c1,99%
2,COc1cccc(C(=O)C2CC2CN2CC=C(c3c[nH]c4ccc(OC)nc34)CC2)c1 (stereo unspecified),89%
3,CCOc1ccc2nccc([C@@H](O)[C@@H]3C[C@@H]4CCN3C[C@@H]4CC)c2c1 [ETHYLHYDROCUPREINE],51%
4,Cc1cc(N(C)C2CCN(C)CC2)nc(Nc2ccc(Cl)cc2)n1,90%
5,Cc1ccc(CC(C)NC[C@H](O)c2cccc(Cl)c2)cc1.Cl (stereo partly specified),47%
6,O=c1n[n+](C2CCCCC2)[n-]o1,82%
7,CSc1nccc(-c2ccc(S(=O)(=O)NC3CCC(CN4CCC(c5c[nH]c6ccccc56)CC4)CC3)s2)n1 (stereo unspecified),33% and 67%
8,C/C=C1\CN2CC[C@H]1C[C@H]2[C@H](O)c1ccnc2ccc(OC)cc12,45%
9,CC(=O)Nc1ccc(CN2CCC(N(C)c3cc(NC(=O)c4cccs4)ccn3)CC2)cc1.O=C(O)C(F)(F)F,43%
10,CN(Cc1ccccc1)C1CCN(CCc2c[nH]c3ccc(F)cc23)CC1.O=C(O)C(F)(F)F,91%
11,O=C(/C=C/c1ccc(Cl)c(Cl)c1)NCc1ccc(CN2CCC(c3c[nH]c4ccccc34)CC2)cc1,86%
12,CCCCCC(C)C(C)c1cc(O)c2c3c(c(=O)oc2c1)CN(Cc1ccccc1)CC3.Cl (stereo unspecified),47%
13,O=C(Nc1ccccc1Cl)NC1CCC(CN2CCC(c3c[nH]c4ccccc34)CC2)CC1 (stereo unspecified),34% and 31%
14,Cc1ccc(/C=C/C(=O)NC2CCC(CN3CCC(c4c[nH]c5ccccc45)CC3)CC2)cc1 (stereo unspecified),66% and 69%
15,COc1ccc(CC(C)NCC(O)c2cccc(C(F)(F)F)c2)cc1 (stereo unspecified),94%
16,CCCc1cc([C@@H](O)[C@@H]2C[C@@H]3CCN2C[C@@H]3CC)c2ccccc2n1,57%
17,CC[C@H]1CN2CC[C@H]1C[C@H]2[C@H](O)c1cc(-c2ccccc2C(F)(F)F)nc2ccc(OC)cc12.Cl,99%
18,COc1ccc(OC)c(CNCC(O)c2cc(C(F)(F)F)cc(C(F)(F)F)c2)c1 (stereo unspecified),100%
19,COC(=O)c1ccc(CC(C)NCC(O)c2cccc3ccccc23)cc1 (stereo unspecified),82%

# System: HepG2
# Test: GSK_TCMDC: Percent inhibition of human HepG2 cell line. Test compounds present at 10uM.
# Type: functional
row,SMILES,Inhibition
1,O=C(c1cc(C(=O)NCc2ccc(Cl)cc2)c(=O)n(Cc2ccc(Cl)cc2)c1)c1cc(F)ccc1O,7%
2,C/C=C1\CN2CC[C@H]1C[C@H]2[C@H](O)c1ccnc2ccc(O)cc12,0%
3,CC(=O)N(Cc1ccc(-c2ccc(CNCCc3ccccc3)cc2)cc1)C1CCN(Cc2ccccc2)CC1.O=C(O)C(F)(F)F,45%
4,CCCCCc1cc(O)c2c(c1)OC(C)(C)c1ccncc1-2.Cl,0%
5,O=C(/C=C/c1ccc(C(F)(F)F)cc1)NC1CCC(CN2CCC(c3c[nH]c4ccccc34)CC2)CC1 (stereo unspecified),73% and 42%
6,CCC1(C)CC(CCNCc2ccccc2O)(c2ccc(C)cc2)CCO1 (stereo unspecified),9%
7,CN(c1ccc(NC(=O)CCOc2ccccc2)cc1)C1CCN(Cc2cccc(O)c2)CC1.O=C(O)C(F)(F)F,18%
8,Cc1[nH]c2cc(Cl)ccc2c1C1=CCN(CCN2CCOc3c(Br)cccc3C2=O)CC1.Cl,1%
9,CCCCCCCn1c(=O)c(C(=O)Nc2c(C)cccc2C)c(O)c2ccccc21,6%
10,COc1cccc(C=CC(=O)NC2CCC(CN3CCC(c4c[nH]c5ccccc45)CC3)CC2)c1OC (stereo unspecified),37%
11,O=C(/C=C/c1ccccc1O)NC1CCC(CN2CCC(c3c[nH]c4ccccc34)CC2)CC1 (stereo unspecified),11% and 22%
12,O=C(C=Cc1ccccc1O)N1CCC(CN2CCC(c3c[nH]c4ccccc34)CC2)CC1,27%
13,CC(C)CN1CCC(N(C)c2cc(NC(=O)c3cccc(F)c3)ccn2)CC1.O=C(O)C(F)(F)F,8%
14,Cc1ccc(CC(C)NCC(O)c2cccc(C(F)(F)F)c2)cc1.Cl (stereo unspecified),6%
15,Cl.Cl.c1ccc2c(NCCCCCCNc3c4ccccc4nc4ccccc34)c3ccccc3nc2c1,60%
16,Cc1ccc2c(C3=CCN(CCCCC4(C)C(=O)Nc5c(F)cccc54)CC3)c(C)[nH]c2c1 (stereo unspecified),5%
17,O=P(O)(O)Oc1c(Br)cc(Br)cc1-c1cc(Br)cc(Br)c1O [BROMOFENOFOS],10%
18,C=C[C@H]1CN2CC[C@H]1C[C@H]2[C@H](O)c1ccnc2ccccc12 [CINCHONIDINE],9%
19,CC[C@H]1CN2CC[C@H]1C[C@H]2[C@H](O)c1cc(-c2ccc(SC)cc2)nc2ccc(OC)cc12.Cl,9%

row,SMILES,Inhibition
1,Cl.O=C(CNC1CCCCC1)c1ccc(O)c(O)c1,61%
2,COc1cccc(C(=O)C2CC2CN2CC=C(c3c[nH]c4ccc(OC)nc34)CC2)c1 (stereo unspecified),8%
3,CCOc1ccc2nccc([C@@H](O)[C@@H]3C[C@@H]4CCN3C[C@@H]4CC)c2c1 [ETHYLHYDROCUPREINE],1%
4,Cc1cc(N(C)C2CCN(C)CC2)nc(Nc2ccc(Cl)cc2)n1,15%
5,Cc1ccc(CC(C)NC[C@H](O)c2cccc(Cl)c2)cc1.Cl (stereo partly specified),15%
6,O=c1n[n+](C2CCCCC2)[n-]o1,0%
7,CSc1nccc(-c2ccc(S(=O)(=O)NC3CCC(CN4CCC(c5c[nH]c6ccccc56)CC4)CC3)s2)n1 (stereo unspecified),61% and 36%
8,C/C=C1\CN2CC[C@H]1C[C@H]2[C@H](O)c1ccnc2ccc(OC)cc12,0%
9,CC(=O)Nc1ccc(CN2CCC(N(C)c3cc(NC(=O)c4cccs4)ccn3)CC2)cc1.O=C(O)C(F)(F)F,0%
10,CN(Cc1ccccc1)C1CCN(CCc2c[nH]c3ccc(F)cc23)CC1.O=C(O)C(F)(F)F,28%
11,O=C(/C=C/c1ccc(Cl)c(Cl)c1)NCc1ccc(CN2CCC(c3c[nH]c4ccccc34)CC2)cc1,59%
12,CCCCCC(C)C(C)c1cc(O)c2c3c(c(=O)oc2c1)CN(Cc1ccccc1)CC3.Cl (stereo unspecified),4%
13,O=C(Nc1ccccc1Cl)NC1CCC(CN2CCC(c3c[nH]c4ccccc34)CC2)CC1 (stereo unspecified),32% and 37%
14,Cc1ccc(/C=C/C(=O)NC2CCC(CN3CCC(c4c[nH]c5ccccc45)CC3)CC2)cc1 (stereo unspecified),32% and 41%
15,COc1ccc(CC(C)NCC(O)c2cccc(C(F)(F)F)c2)cc1 (stereo unspecified),0%
16,CCCc1cc([C@@H](O)[C@@H]2C[C@@H]3CCN2C[C@@H]3CC)c2ccccc2n1,9%
17,CC[C@H]1CN2CC[C@H]1C[C@H]2[C@H](O)c1cc(-c2ccccc2C(F)(F)F)nc2ccc(OC)cc12.Cl,0%
18,COc1ccc(OC)c(CNCC(O)c2cc(C(F)(F)F)cc(C(F)(F)F)c2)c1 (stereo unspecified),7%
19,COC(=O)c1ccc(CC(C)NCC(O)c2cccc3ccccc23)cc1 (stereo unspecified),3%
